Only some compounds are listed: those with a hit (about 21% of all), similar ones and a draw of the others.
TDP1 cell noCPT – qHTS for Inhibitors of human tyrosyl-DNA phosphodiesterase 1 (TDP1): qHTS in cells in absence of CPT; DT40 Tdp1-/- hTDP1 cells, no CPT, ATP luminescence, 48 h; Potency, µM (top dose mostly 46.2 µM), actives largely listed as inhibitors; 15% of 420,000 active; AID 686978, 2013; also: nearly all actives have a fitted effect of over 55% in size
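Seeded 400 DT40-hTDP1 cells/well (vehicle DMSO, no 20 nM CPT); pinned compounds; ≥48 hr at 37 °C; CellTiter-Glo luminescence as viability measure.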
DRD3 antagonist – qHTS of D3 Dopamine Receptor Antagonist: qHTS; 2.5% of 360,000 active; AID 652054, 2013; D3R cells, DiscoveRx beta-arrestin luminescence, antagonist mode; active compounds read low; max response, negative = inhibition, %; in the data active = max response below about -50%; inconclusive = no clear call, values can overlap the other calls
Target sequence (P35462 whole entry, looked up): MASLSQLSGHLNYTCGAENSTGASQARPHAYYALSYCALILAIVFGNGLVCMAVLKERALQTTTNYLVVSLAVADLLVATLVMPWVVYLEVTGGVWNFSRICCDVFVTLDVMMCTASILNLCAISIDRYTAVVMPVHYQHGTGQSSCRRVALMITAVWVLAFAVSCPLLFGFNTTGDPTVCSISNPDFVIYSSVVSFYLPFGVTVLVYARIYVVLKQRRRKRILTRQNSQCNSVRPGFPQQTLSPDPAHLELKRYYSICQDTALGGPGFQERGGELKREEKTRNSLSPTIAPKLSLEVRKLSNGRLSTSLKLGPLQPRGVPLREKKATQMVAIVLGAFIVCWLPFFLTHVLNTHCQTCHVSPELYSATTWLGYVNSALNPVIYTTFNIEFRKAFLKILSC
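Cells expressing the human receptor were seeded at 1500 cells/well, incubated overnight at 37 degrees C in 5% CO2, then exposed to library compounds with dopamine controls for 90 minutes at 37 degrees C before luminescent detection.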
DT40 TDP1 CPT – qHTS for Inhibitors of human tyrosyl-DNA phosphodiesterase 1 (TDP1): qHTS in cells in presence of CPT; chicken DT40 Tdp1-/-;hTDP1 cells + 20 nM CPT, ATP luminescence, 48 h; 12% of 420,000 active; Potency, µM (doses to about 46.2 µM), most hits filed as inhibitors; also: nearly all actives have a fitted effect of over 55% in size
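Chicken DT40 Tdp1-/- cells complemented with human TDP1, 400 cells/well, exposed to compounds plus 20 nM camptothecin for at least 48 h at 37 C; viability read as ATP content by CellTiter-Glo luminescence.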
DRD3 agonist – qHTS of D3 Dopamine Receptor Agonist: qHTS. max activation, %. D3R DiscoveRx beta-arrestin cells, luminescence, 90 min. 0.58% of 410,000 active. D(3) dopamine receptor (Homo sapiens), P35462. AID 652048, 2013; in the data active = max activation above about 30%
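Agonist-mode cell screen: cells plated at 1500/well and incubated overnight at 37 °C, then exposed to library compounds for 90 min at 37 °C. Detection reagent was added for 30–60 min at room temperature, and luminescence was read.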
ClpP mod – qHTS Assay for Activators of ClpP; purified B. subtilis ClpP, FRET peptide cleavage, 20 min; Potency, µM (series often up to 57.5 µM); ATP-dependent Clp protease proteolytic subunit (Bacillus subtilis (strain 168)), P80244; 1.9% of 340,000 active; active = well fitted falling curve with a large enough effect; inconclusive = small, poorly fitted or top-dose-only effect; inactive = no such curve, though single readings can be large or run the other way; also: the source files actives as falling curves though it sought activators and does not explain the sign; nearly all actives have a fitted effect of over 65% in size
Target sequence (P80244 whole entry, looked up): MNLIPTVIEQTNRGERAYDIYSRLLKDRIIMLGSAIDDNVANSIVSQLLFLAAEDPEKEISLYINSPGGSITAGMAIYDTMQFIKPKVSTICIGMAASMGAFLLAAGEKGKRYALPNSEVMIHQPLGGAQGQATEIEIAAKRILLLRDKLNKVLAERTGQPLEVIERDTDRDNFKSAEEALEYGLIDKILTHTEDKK
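ClpP 10 microg/mL final, pH 8 Tris/KCl buffer with BSA, glycerol, Tween-20; compound pinned in; FRET-FV substrate; RT 20 min; Ex320/Em430; ΔFRET vs ADEP 5.8 microM, DMSO, no enzyme.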
IL1B secr inh – qHTS for Inhibitors of Inflammasome Signaling: IL-1-beta AlphaLISA Primary Screen; THP-1 LPS/ATP IL-1B secretion, AlphaLISA, 16 h; active compounds read low; activity change, % at 57.5 µM; 4.7% of 360,000 active; AID 743279, 2014; in the data active = activity change below about -50%; inconclusive = mostly about -30% to -49%
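THP-1 cells pretreated 1 hr with compounds (up to 57.5 uM final), then stimulated with LPS (250 ng/mL final) plus ATP (1.25 mM final); secreted IL-1B measured by AlphaLISA after 16 hr, decreased signal indicating inhibition.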
Of the large screens only hits and unclear results are named; the others gave an inactive call. Unless noted, calls follow the shape of the dose curve; as a rule, active = well fitted inhibition curve with a large enough effect; inconclusive = small, poorly fitted or top-dose-only effect; inactive = flat fitted curve, though single readings scatter.

COc1ccc(C(O)c2nc(-c3cccc(C(F)(F)F)c3)cs2)cc1 (stereo not drawn)	TDP1 cell noCPT inconclusive, DT40 TDP1 CPT 21µM
CCOC(=O)c1ccc(NC(=O)C2(c3ccccc3)CCCC2)cc1	TDP1 cell noCPT inconclusive, DT40 TDP1 CPT inconclusive
Cc1nc2c(-c3ccccc3)c(C)nn2c(C)c1CCC(=O)NC(C)c1ccccc1 (stereo not drawn)	TDP1 cell noCPT inconclusive (no result: DRD3 antagonist, IL1B secr inh)
NC(=O)C1(N2CCCCC2)CCN(c2nc(-c3ccccc3)cs2)CC1	TDP1 cell noCPT 16µM, DT40 TDP1 CPT 21µM
CCc1cccc(-n2nnc(-c3nsc(NC(=O)c4cccs4)n3)c2C)c1	TDP1 cell noCPT inconclusive, DT40 TDP1 CPT inconclusive (no result: DRD3 antagonist, IL1B secr inh)
CCN1C(=O)c2cccc3c(Cl)ccc(c23)C1=O	none
CC(C)Cn1c(CN(C)Cc2ccccc2)nc2c1c(=O)n(C)c(=O)n2C	TDP1 cell noCPT 7.31µM, DT40 TDP1 CPT 6.51µM
O=C(O)CCc1ccc(-c2ccccc2)n1CC(=O)O	ClpP mod 31.6µM
COc1cccc(/C=N/NC(N)=S)c1OS(=O)(=O)c1ccccc1	DT40 TDP1 CPT inconclusive
C=CCNC(=S)NC1CC(C)(C)NC(C)(C)C1	none
COc1cccc(CNC(=O)Cn2cc3c(n2)-c2c(oc(C(=O)N4CCCC4)c2C)CC3)c1OC	TDP1 cell noCPT inconclusive, DT40 TDP1 CPT inconclusive (no result: DRD3 antagonist, IL1B secr inh)
O=C(O)c1[nH]c2ccccc2c1NS(=O)(=O)Cc1ccccc1	ClpP mod 28µM
Cc1nc(Nc2ccccc2)sc1C(=O)c1ccc(F)cc1	TDP1 cell noCPT inconclusive, DT40 TDP1 CPT inconclusive
COc1ccc(N=C2S/C(=C\c3ccc(Cl)c([N+](=O)[O-])c3)C(=O)N2CCN(C)C)cc1	TDP1 cell noCPT 16µM, DRD3 antagonist -128, DT40 TDP1 CPT 21µM, IL1B secr inh -61
COCc1cc(C)nc(Sc2nc3c(c(=O)n(C)c(=O)n3C)n2C)c1C#N	none
Cc1cc(C)n(CCC(=O)N/N=C/c2ccc(Cl)c([N+](=O)[O-])c2)n1	IL1B secr inh -90.5 (no result: ClpP mod)
O=C(N/N=C/c1c[nH]c2ccccc12)C1COc2ccccc2O1 (stereo not drawn)	TDP1 cell noCPT 13µM, DT40 TDP1 CPT 10µM, ClpP mod inconclusive
CCOc1ccc2nc(SCC(=O)NC(=O)NCc3ccco3)sc2c1	TDP1 cell noCPT 26µM, DT40 TDP1 CPT inconclusive
Cc1cccc(N2CCN(C(=O)Cn3nc(Cc4cccnc4)c4ccccc4c3=O)CC2)c1C	TDP1 cell noCPT 8.2µM, DT40 TDP1 CPT 13µM (no result: DRD3 antagonist, IL1B secr inh)
Cc1ccc(C(CC(=O)Nc2ccc(C)cc2C)N2Cc3ccccc3C2=O)cc1 (stereo not drawn)	TDP1 cell noCPT 18µM, DT40 TDP1 CPT 16µM (no result: DRD3 antagonist, IL1B secr inh)
Cc1ccc(C2=NN(C(=O)CSc3nnnn3C)C(c3ccco3)C2)cc1 (stereo not drawn)	TDP1 cell noCPT inconclusive, DT40 TDP1 CPT 13µM, IL1B secr inh inconclusive
COc1ccc(-c2ccnc(SCC(=O)c3ccc(Cl)cc3)n2)cc1	TDP1 cell noCPT inconclusive
CC(C)Cn1c(=O)c2ccccc2n2c(CCC(=O)NCc3ccccc3Cl)nnc12	none (no result: DRD3 antagonist, IL1B secr inh)
O=C(NCc1ccccc1)C(c1ccccc1F)n1c(=O)c(-c2cc3ccccc3[nH]2)nc2ccccc21 (stereo not drawn)	TDP1 cell noCPT inconclusive, DT40 TDP1 CPT inconclusive
CSCC(C)N1CCC(n2nccc2NC(=O)CCCc2ccccc2)CC1 (stereo not drawn)	none
COc1ccc2nc(N(CCN(C)C)C(=O)c3ccc4ncsc4c3)sc2c1	none
CCCCNc1ccc(S(=O)(=O)c2cccc([N+](=O)[O-])c2)cc1[N+](=O)[O-]	none
CCCc1nc2ccc(C)cn2c1Cc1ccccc1OC	TDP1 cell noCPT 21µM, DT40 TDP1 CPT 21µM
Cc1c(OCC(=O)C(C)(C)C)ccc2c3c(c(=O)oc12)CCCC3	TDP1 cell noCPT 16.4µM, DT40 TDP1 CPT inconclusive
